Some test systems named below: SN12C renal; UO-31 renal; TK-10 renal; ACHN renal; CAKI-1 renal; A498 renal; CCRF-CEM leukemia; MOLT-4 leukemia; SR leukemia.
Common to all, as to assay: NCI-60 one-dose screen, 48 h (100 = growth as untreated, 0 = no growth, -100 = all killed)
Conditions in all cases: 10 µM unless noted

Compounds without any hit were thinned out: in the full panel of roughly 83,000, 20% have a hit.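 In brief: 96-well plates, 48 h treatment, single concentration, percent growth endpoint.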 Unmarked numbers belong to inactive results. Active and inactive are the calls of the source. How the source made its calls: active means growth percent below 10; inactive means the rest.

Take `COc1cccc(-c2nn(C)c3sc(C(=O)NCCN4CCN(c5ccccc5F)CC4)cc23)c1`: the growth in the assay with SN12C renal was 60.9%; with UO-31 renal, 65.9%; in the assay with TK-10 renal, 83.9%; in the assay on ACHN renal it was 85.3%; in the assay with CAKI-1 renal, 68%; in the assay on A498 renal it was 39%. The growth with CCRF-CEM leukemia is 1.87% (active); in the assay on MOLT-4 leukemia it was 7.79% (active); in the assay on SR leukemia it was -39.5% (active).

Turning to `CCOc1cccc(/C=N/NC(=O)C(=O)Nc2cccc(C(F)(F)F)c2)c1O`, the growth with SN12C renal was 30.6%; in the assay on UO-31 renal, 9.54% (active); in the assay on TK-10 renal it was 46.1%; in the assay with ACHN renal it was 16.6%; in the assay with CAKI-1 renal it was 9.87% (active); in the assay with A498 renal it was 55.9%. Moreover, the growth with CCRF-CEM leukemia is 14.1%; in the assay with MOLT-4 leukemia, 19.1%; in the assay with SR leukemia it was 15.9%.

Regarding `CCCCCCC(O)(c1ccc(F)cc1)C(CN1CCOCC1)c1ccccc1` (stereo unspecified), the growth in the assay with SN12C renal was 35.3%; in the assay with UO-31 renal it was 19.4%; in the assay on TK-10 renal, 34.2%; with ACHN renal it was 23.7%; with CAKI-1 renal, 33.1%; with A498 renal, 50%. The growth with CCRF-CEM leukemia is 18.1%; in the assay on MOLT-4 leukemia, 17.7%; in the assay on SR leukemia, 23.2%.

With `CCOC(=O)c1ccc2[nH]c(-c3ccccc3)cc(=O)c2c1`, the growth in the assay with SN12C renal was 98.2%; in the assay with UO-31 renal, 97.1%; in the assay on TK-10 renal, 112%; with ACHN renal, 97.5%; in the assay with CAKI-1 renal, 98.5%; in the assay with A498 renal it was 94.4%. Besides, the growth was 89.7% with CCRF-CEM leukemia, 94% in the assay with MOLT-4 leukemia and 96% in the assay with SR leukemia.

Regarding `FC(F)(F)c1cccc(Nc2nc(-c3ccccc3)nc3ncccc23)c1`, the growth in the assay with SN12C renal is 75.8%; with UO-31 renal, 82.4%; in the assay with TK-10 renal, 94.2%; in the assay with ACHN renal, 76.2%; in the assay with CAKI-1 renal, 40.4%; with A498 renal it was -4.48% (active). Also, the growth in the assay on CCRF-CEM leukemia was -21.6% (active); in the assay with MOLT-4 leukemia it was 7.45% (active); in the assay on SR leukemia it was -37.4% (active).

Consider `Clc1ncccc1Nc1ccc2nnc(-c3ccncc3)n2n1`, for which the growth in the assay with SN12C renal was 100%; with UO-31 renal it was 75%; in the assay with TK-10 renal, 112%; in the assay with ACHN renal, 101%; in the assay on CAKI-1 renal, 91.8%; in the assay on A498 renal, 116%. Further, the growth with CCRF-CEM leukemia was 91.2%; in the assay on MOLT-4 leukemia, 93.4%; in the assay on SR leukemia it was 71.3%.

With `COc1ccc(/C=C2\N=C(c3ccccc3)N(c3ccc(-c4nc5ccc(C)cc5s4)cc3)C2=O)cc1`, the growth is 64.3% in the assay on SN12C renal; 34.2% with UO-31 renal; 104% in the assay on TK-10 renal; 80.7% in the assay with ACHN renal; 61.9% in the assay with CAKI-1 renal; 93.6% with A498 renal. In addition, the growth in the assay with CCRF-CEM leukemia is 61.9%; in the assay on MOLT-4 leukemia it was 45.9%; in the assay with SR leukemia, 80.2%.

As to `Cc1ccc(F)cc1NC(=O)c1cc(Cl)ccc1Nc1ccccc1`, the growth with SN12C renal is 32.1%; in the assay on UO-31 renal, 23.7%; in the assay with TK-10 renal, 63%; with ACHN renal it was 42.3%; in the assay on CAKI-1 renal, 48.2%; with A498 renal, 89.1%. Besides, the growth in the assay with CCRF-CEM leukemia is 45.8%; with MOLT-4 leukemia, 29%; with SR leukemia, 44.2%.

Consider `COc1nccc2cc3c(=O)n4c(cc5ccccc54)c(=O)n3c12`, for which the growth with SN12C renal was 95.7%; in the assay with UO-31 renal, 53.4%; in the assay on TK-10 renal, 131%; with ACHN renal, 96%; in the assay on CAKI-1 renal it was 92.5%; in the assay with A498 renal it was 108%. In addition, the growth in the assay with CCRF-CEM leukemia was 96.5%; in the assay with MOLT-4 leukemia, 86.3%; in the assay on SR leukemia it was 87.1%.

As for `CCOC(=O)C1=C(C)N=c2s/c(=C\c3ccccc3O)c(=O)n2C1c1ccc(OC)c2ccccc12` (stereo unspecified), the growth is 47.3% in the assay with SN12C renal; -18.3% (active) in the assay on UO-31 renal; 10.8% with TK-10 renal; 33.5% with ACHN renal; -11.4% (active) in the assay on CAKI-1 renal; 17.6% in the assay on A498 renal. For the same compound, the growth in the assay on CCRF-CEM leukemia was 2.51% (active); in the assay with MOLT-4 leukemia, -9.58% (active); in the assay on SR leukemia, -18.4% (active).

For `CN(C)c1ccc(/C=C/c2ccnc3c(O)cccc23)cc1`, the growth was 21.3% with SN12C renal; -2.54% (active) in the assay on UO-31 renal; 41.6% with TK-10 renal; 12.7% with ACHN renal; -3.49% (active) in the assay on CAKI-1 renal; 45.1% with A498 renal. The growth with CCRF-CEM leukemia is 6.75% (active); in the assay on MOLT-4 leukemia, -13.2% (active); with SR leukemia it was -11.1% (active).

With `COc1ccc(Cn2c(Br)c3c(c2-c2cc(OC)c(OC)c(OC)c2)CCc2sc(NC(=O)c4ccc(OC)cc4)nc2-3)cc1`, the growth in the assay with SN12C renal was 85%; with UO-31 renal it was 47.4%; with TK-10 renal it was 110%; in the assay with ACHN renal it was 97.5%; in the assay with CAKI-1 renal it was 78%; in the assay with A498 renal, 86.7%. Also, the growth in the assay on CCRF-CEM leukemia was 79%; with MOLT-4 leukemia, 75.7%; in the assay with SR leukemia it was 76.2%.

Consider `O=C(N/N=C/c1ccccc1Cl)C(=O)Nc1cccc(C(F)(F)F)c1`, for which the growth in the assay on SN12C renal is 92.7%; with UO-31 renal, 90.8%; in the assay on TK-10 renal it was 83.7%; in the assay on ACHN renal, 76%; with CAKI-1 renal, 97.6%; with A498 renal, 89.3%. Also, the growth is 100% in the assay on CCRF-CEM leukemia, 92.1% in the assay on MOLT-4 leukemia and 65.1% in the assay on SR leukemia.

As to `CCOc1ccccc1CN1CCc2nc3cc(C(C)(C)C)[nH]n3c(=O)c2C1`, the growth with SN12C renal was 104%; in the assay on UO-31 renal it was 93.4%; in the assay on TK-10 renal it was 97.6%; with ACHN renal, 95.4%; in the assay with CAKI-1 renal it was 99.9%; with A498 renal, 101%. Besides, the values for the growth with CCRF-CEM leukemia, in the assay on MOLT-4 leukemia and with SR leukemia were 91.8%, 94.7% and 88.5%, respectively.

The values above are taken from PubChem BioAssay (NCI).
